The source of these data is PubChem BioAssay.

Structures are written as SMILES. Values without a mark were called inactive. Calls of active or inactive are those of the source. No stated cut-off is given here; in the data, active means fold change permeability below about 0.7 or above about 1.3; inactive means in between.

This assay is described as follows: modulators of brain endothelial barrier permeability, primary screen, cell-based, FITC-avidin fluorescence, HTS (AID 1963498). Further: test concentration not given here. The following applies: actives lie on both sides.
Regarding `COc1ccc(Oc2c(Cl)cnn(C3c4ccccc4-c4ccccc43)c2=O)cc1`, the fold change permeability was 1.4 (active).
On to `COc1ccccc1CN[C@H]1CCCN[C@H]1c1ccccc1`, for which the fold change permeability was 0.7 (active).
On to `COc1cc(/C=C/C(=O)N2CCC=CC2=O)cc(OC)c1OC`, for which the fold change permeability is 1.
For `Cn1c(=O)c2c(ncn2CC2OCCO2)n(C)c1=O`, the fold change permeability is 1.
Consider `OC(CCN1CCCCC1)(c1ccccc1)C1CC2C=CC1C2` (centres undefined), for which the fold change permeability is 1.1.
With `CS(=O)(=O)c1ccc(C2=C(c3ccccc3)C(=O)OC2)cc1`, the fold change permeability is 0.8.
For `Oc1ccc(-c2nc(-c3ccc(F)cc3)c(-c3ccncc3)[nH]2)cc1` the value was 1.1.
Take `O=C1CCC(N2C(=O)c3ccccc3C2=O)C(=O)N1` (centres undefined): the fold change permeability is 1.6 (active).
With `CNCCCC12CCC(c3ccccc31)c1ccccc12`, the fold change permeability was 0.9.
In the case of `O=C1Nc2nc(-c3c(O)cccc3OCC3CC3)cc([C@@H]3CCCNC3)c2CO1`, the fold change permeability is 1.6 (active).
For the molecule `CC[C@H]1OC(=O)[C@H](C)C(=O)[C@H](C)[C@@H](O[C@@H]2O[C@H](C)C[C@H](N(C)C)[C@H]2O)[C@](C)(OC)C[C@@H](C)C(=O)[C@H](C)[C@H]2N(CCCCn3cnc(-c4cccnc4)c3)C(=O)O[C@]12C`, the fold change permeability was 0.7 (active).
With `O=C1c2c(O)cc(O)cc2O[C@H](c2ccc(O)c(O)c2)[C@H]1O`, the fold change permeability is 1.
For `CCN1CCc2nc(N)oc2CC1`, the fold change permeability is 1.1.
Consider `CC(C)=CCC/C(C)=C/CC/C(C)=C/CSc1ccccc1C(=O)O`, for which the fold change permeability is 1.4 (active).
As for `CN(C)c1cc2c(Nc3ccc4c(cnn4Cc4ccccc4)c3)ncnc2cn1`, the fold change permeability was 3.5 (active).
With `CN(C)C(=O)Nc1cccc(-c2ccc(N(C)C)cc2)c1`, the fold change permeability is 1.1.
For `COc1ccccc1N1CCN(CCN(C(=O)C2CCCCC2)c2ccccn2)CC1` the value was 2 (active).
As for `C[C@H](NCCc1ccc(O)cc1)[C@H](O)c1ccc(O)cc1`, the fold change permeability is 0.7 (active).
For the molecule `C[C@H](C#Cc1ccc(Cc2ccc(F)cc2)s1)N(O)C(N)=O`, the fold change permeability is 1.1.
As for `CC(=O)N[C@@H](Cc1c[nH]c2ccccc12)C(=O)OCc1cc(C(F)(F)F)cc(C(F)(F)F)c1`, the fold change permeability is 0.9.
Consider `O=NN(CCCl)C(=O)NCCCl`, for which the fold change permeability is 1.
Consider `N#Cc1c(N2CCCC2)nc(N)c2c(N)nc(N3CCCC3)cc12`, for which the fold change permeability was 1.8 (active).
Take `Clc1ccc(Cn2c(CN3CCCC3)nc3ccccc32)cc1`: the fold change permeability is 1.2.
With `CCCCCCCCCCCC(=O)c1c(O)c(C(=O)CCCCCCCCCCC)c(O)c(C2CC(c3ccc(O)cc3)Oc3cc(O)ccc32)c1O` (centres undefined) the figure was 1.4 (active); with `O=C(S)S`, 1.4 (active); with `O=C(O)c1cccc(-c2ccc(-c3cn(C(=O)N4CCCCC4Cc4ccccc4)nn3)cc2)c1` (centres undefined), 1.
In the case of `CC1(C)CO[C@@H](CC(=O)O)CN1`, the fold change permeability is 1.2.
As to `O=C(O)CCC(C(=O)O)N1C(=O)c2ccccc2C1=O` (centres undefined), the fold change permeability was 1.
`COc1ccc(-c2csc(NC(=O)[C@H]3CCCCN3S(=O)(=O)c3ccc(C)cc3)n2)cc1`: the fold change permeability is 0.9.
For the molecule `O=C(O)COc1ccc(C(=O)c2cccs2)c(Cl)c1Cl`, the fold change permeability was 1.4 (active).
For `O=P(O)(O)C(Cl)(Cl)P(=O)(O)O` the value was 1.1; for `CC(C)(C)c1ccc(C(=O)CCCN2CCC(OC(c3ccccc3)c3ccccc3)CC2)cc1`, 1.6 (active).
With `NCCCCC(=O)O` the figure was 1.1; with `CC#C[C@]1(O)CC[C@H]2[C@@H]3CCC4=CC(=O)CCC4=C3[C@@H](c3ccc(N(C)C)cc3)C[C@@]21C`, 0.8; with `COCCOC(=O)C1=C(C)NC(C)=C(C(=O)OC/C=C/c2ccccc2)C1c1cccc([N+](=O)[O-])c1` (centres undefined), 1.2.
Take `NC(CCCP(=O)(O)O)C(=O)O` (centres undefined): the fold change permeability was 0.9.
As for `Nc1ccc(-c2ccc3ccccc3n2)cc1`, the fold change permeability is 1.1.
Take `COc1ccc(Cc2nn3c([C@@H](CCCc4ccccc4)[C@@H](C)O)nc(C)c3c(=O)[nH]2)cc1OC`: the fold change permeability was 1.1.
Turning to `N#Cc1ccc(-c2csc(NN=C3CCCC3)n2)cc1`, the fold change permeability was 1.7 (active).
